Among the data in PubChem BioAssay are composite z-score and z-score values, retold here.

Test [1] in a line: compounds binding Alexa647 anti-His antibody – biochemical, small-molecule microarray, 635 nm fluorescence, artefact control for SMM control protein annotation, primary screen (AID 1128).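 Further: score merges feature fluorescence with signal-to-noise for each printed compound spot.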 Conditions: higher = more signal.
The test system of test [2] is Human papillomavirus type 1a E7 protein (residues 1-88). Put plainly: HPV1a E7 small-molecule binders, primary screen, biochemical, small-molecule microarray, residues 1-88, 635 nm (AID 1129). Conditions: small-molecule microarray binding, fluorescence 635 nm; higher = more signal.
Test [3] deals with Focal adhesion kinase 1 (Homo sapiens) (UniProt Q05397). Nature of the test: PTK2 protein binding on printed compound slides – biochemical, small-molecule microarray, 635/667 nm fluorescence, BSA, DTT, primary screen (AID 1130).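 Further: composite of spot emission at 667 nm and signal to noise over triplicate slides.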 Conditions: 635 nm fluorescence, higher = more signal.
Test [4] relates to Fibrinogen (Alexa647-labelled). Put plainly: Alexa647-fibrinogen binding to printed small molecules – biochemical, small-molecule microarray, 635/667 nm fluorescence, artefact control for SMM control-protein annotation, profiling panel (AID 1131).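 Further: z-score merges 667 nm fluorescence with per-spot signal-to-noise over triplicate slides.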 Conditions: fibrinogen-A647 binding fluorescence, higher = more signal.
The target of test [5] is Follistatin (Homo sapiens) (UniProt P19883). Nature of the test: FST protein binding to printed compounds – biochemical, small-molecule microarray, 635/667 nm fluorescence, primary screen (AID 1132). Conditions: 635 nm fluorescence, higher = more signal.
The target of test [6] is Fibroblast growth factor 2 (Homo sapiens) (UniProt P09038). Put plainly: basic fibroblast growth factor binding to printed compounds – biochemical, small-molecule microarray, 635/667 nm fluorescence, primary screen (AID 1133). Conditions: FGF2, fluorescence 635/667, higher = more signal.
The nature of test [7]: JC-1 mitochondrial potential readout, lung cancer cells – cell-based, A549, JC-1 fluorescence, basal, 24 h, 100 nL, profiling panel (AID 1138).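 Further: A549 lung adenocarcinoma cells under basal conditions with no added stimulus; test concentration not given here.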 Conditions: higher = more signal.
The subject of another test is Lefty1. Put plainly: Lefty1 protein binding to printed compounds – biochemical, small-molecule microarray, 635/667 nm fluorescence, primary screen (AID 1139). Conditions: fluorescence 635/667, higher = more signal.
Test [8] has as its system wheat germ agglutinin (Triticum aestivum), Alexa647-labelled. Put plainly: Alexa647-WGA lectin binding to printed small molecules – biochemical, small-molecule microarray, 635/667 nm fluorescence, artefact control for SMM control-protein annotation, profiling panel (AID 1140).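 Further: score merges 667 nm feature emission with signal to noise over triplicate slides.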 Conditions: WGA-A647 binding, 635 nm fluorescence, higher = more signal.
The target in test [9] is Luciferin 4-monooxygenase (Photinus pyralis) (UniProt P08659). Put plainly: inhibition of purified Photinus pyralis luciferase – biochemical, luminescence, purified enzyme, 2006 set, primary screen (AID 1141).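 Further: cell-free assay with purified firefly luciferase at 100 ng per well in PBS; test concentration not given here.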 Conditions: purified firefly luciferase, SteadyGlo luminescence, 30 min; higher = more signal, called active from +8 up or from −8 down.
Test [10] deals with Wnt5a (protein binding on small-molecule microarray). Nature of the test: small molecules binding Wnt5a protein – biophysical, small-molecule microarray, 635/667 nm fluorescence, primary screen (AID 1142).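 Further: fluorescence read at 667 nm with signal to noise per printed feature.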 Conditions: 635 nm fluorescence, higher = more signal.
Test [11] can be described thus: ATP-based viability of Huh7 replicon cells – cell-based, CellTiter-Glo luminescence, basal, 48 h, cytotoxicity control for HCV replication inhibitor project, primary screen (AID 1143).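 Further: Huh7 hepatoma cells carrying a hepatitis C replication reporter with no stimulus; test concentration not given here.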 Conditions: higher = more signal, called active from +8 up or from −8 down. In general terms: Replicon systems follow genome replication, usually without infectious particles.
The nature of test [12]: Pseudomonas biofilm growth suppression – PAO1 strain, BacTiter-Glo luminescence, LB-PBS, primary screen (AID 1144). Conditions: P. aeruginosa PAO1 biofilm, 12 h, higher = more signal.
Test [13] in a line: basal CRE-LacZ reporter activity in PC12 – cell-based, unstimulated, primary screen (AID 1145). Conditions: no forskolin, luminescence, 4.5 h, higher = more signal, called active from +8 up or from −8 down.
Test [14] in a line: forskolin-driven CRE-LacZ activity in PC12 – cell-based, CRE-LacZ reporter, forskolin-stimulated, primary screen (AID 1146).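 Further: PC12 cells with 6xCRE LacZ reporter stimulated by forskolin 10 µM; beta-galactosidase reporter signal reflecting CREB driven transcription.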 Conditions: luminescence, 4.5 h, higher = more signal, called active from +8 up or from −8 down.
In test [15] the target is Streptavidin (Streptomyces avidinii) (UniProt P22629). Nature of the test: compounds binding control protein streptavidin – biophysical, small-molecule microarray, 635/667 nm fluorescence, artefact control for SMM compound annotation, primary screen (AID 1147).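 Further: signal reflects streptavidin binding to arrayed compounds as a control protein.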 Conditions: higher = more signal.
The nature of test [16]: probe aInhba binding on compound microarray – biochemical, small-molecule microarray, 635/667 nm fluorescence, primary screen (AID 1148).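 Further: score merges 667nm spot fluorescence with signal-to-noise for antibody binding to printed compounds.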 Conditions: higher = more signal.
In test [17] the target is Torsin-1A (Homo sapiens) (UniProt O14656). Put plainly: TOR1A wild-type binding on microarray – cell lysate, small-molecule microarray, lysate, 635/667 nm, primary screen (AID 1149). Conditions: COS7 hTOR1A-WT lysate, 635 nm fluorescence, higher = more signal.
Test [18] shares this target. Put plainly: torsin A mutant lysate binding on microarrays – cell lysate, small-molecule microarray, COS7 lysate, 635/667 nm fluorescence, primary screen (AID 1150).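 Further: score pools 667 nm emission and signal to noise measuring lysate protein binding.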 Conditions: COS7 hTOR1A mutant lysate, 635 nm fluorescence, higher = more signal.
In test [19] the test system is Sonic hedgehog protein (Shh). Put plainly: Sonic hedgehog microarray binding compounds – biochemical, small-molecule microarray, 635/667 nm fluorescence, primary screen (AID 1151).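 Further: Shh protein binding to compounds spotted on small-molecule microarray slides; score combines spot fluorescence intensity with signal-to-noise across triplicate slides.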 Conditions: 635 nm fluorescence, higher = more signal.

SMILES strings stand for the structures. Active and inactive are the calls of the source. Unless noted, how the calls were made is not given here.

Chain of Fibroblast growth factor 2 (Homo sapiens) (P09038 whole entry, looked up): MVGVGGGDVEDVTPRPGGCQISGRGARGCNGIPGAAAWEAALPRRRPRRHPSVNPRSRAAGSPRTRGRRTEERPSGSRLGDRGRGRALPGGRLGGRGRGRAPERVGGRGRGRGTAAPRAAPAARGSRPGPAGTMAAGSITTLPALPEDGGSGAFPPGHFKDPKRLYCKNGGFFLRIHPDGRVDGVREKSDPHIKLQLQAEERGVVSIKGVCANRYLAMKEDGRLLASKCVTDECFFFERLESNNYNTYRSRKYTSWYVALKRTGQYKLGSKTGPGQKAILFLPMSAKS
Chain of Focal adhesion kinase 1 (Homo sapiens) (Q05397 whole entry, looked up): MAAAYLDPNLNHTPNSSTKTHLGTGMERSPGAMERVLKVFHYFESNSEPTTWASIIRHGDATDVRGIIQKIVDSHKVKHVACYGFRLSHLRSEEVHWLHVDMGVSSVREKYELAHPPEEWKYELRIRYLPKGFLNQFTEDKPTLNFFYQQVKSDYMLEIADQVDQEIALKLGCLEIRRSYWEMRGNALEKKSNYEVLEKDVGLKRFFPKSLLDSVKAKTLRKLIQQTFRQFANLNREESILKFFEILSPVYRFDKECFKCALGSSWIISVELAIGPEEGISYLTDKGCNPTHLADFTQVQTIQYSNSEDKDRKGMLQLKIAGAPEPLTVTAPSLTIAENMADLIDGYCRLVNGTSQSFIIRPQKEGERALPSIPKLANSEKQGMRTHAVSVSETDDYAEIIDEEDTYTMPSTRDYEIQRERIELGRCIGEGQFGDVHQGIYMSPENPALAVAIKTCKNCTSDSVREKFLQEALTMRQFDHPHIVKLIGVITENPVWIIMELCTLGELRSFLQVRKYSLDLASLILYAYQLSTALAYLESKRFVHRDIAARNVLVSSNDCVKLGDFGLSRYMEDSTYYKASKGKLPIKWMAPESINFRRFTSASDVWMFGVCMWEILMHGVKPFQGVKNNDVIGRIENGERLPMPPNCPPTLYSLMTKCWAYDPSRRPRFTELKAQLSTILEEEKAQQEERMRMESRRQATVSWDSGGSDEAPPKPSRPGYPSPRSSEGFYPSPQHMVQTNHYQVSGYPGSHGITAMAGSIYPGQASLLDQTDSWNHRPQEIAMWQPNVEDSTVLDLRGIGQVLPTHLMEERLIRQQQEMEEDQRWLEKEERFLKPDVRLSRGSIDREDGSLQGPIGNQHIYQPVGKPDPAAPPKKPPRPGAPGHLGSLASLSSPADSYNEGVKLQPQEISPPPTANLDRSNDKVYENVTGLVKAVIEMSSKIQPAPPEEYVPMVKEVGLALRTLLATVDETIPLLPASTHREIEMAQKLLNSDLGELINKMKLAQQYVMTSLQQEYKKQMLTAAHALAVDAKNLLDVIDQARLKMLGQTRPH
Chain of Luciferin 4-monooxygenase (Photinus pyralis) (P08659 whole entry, looked up): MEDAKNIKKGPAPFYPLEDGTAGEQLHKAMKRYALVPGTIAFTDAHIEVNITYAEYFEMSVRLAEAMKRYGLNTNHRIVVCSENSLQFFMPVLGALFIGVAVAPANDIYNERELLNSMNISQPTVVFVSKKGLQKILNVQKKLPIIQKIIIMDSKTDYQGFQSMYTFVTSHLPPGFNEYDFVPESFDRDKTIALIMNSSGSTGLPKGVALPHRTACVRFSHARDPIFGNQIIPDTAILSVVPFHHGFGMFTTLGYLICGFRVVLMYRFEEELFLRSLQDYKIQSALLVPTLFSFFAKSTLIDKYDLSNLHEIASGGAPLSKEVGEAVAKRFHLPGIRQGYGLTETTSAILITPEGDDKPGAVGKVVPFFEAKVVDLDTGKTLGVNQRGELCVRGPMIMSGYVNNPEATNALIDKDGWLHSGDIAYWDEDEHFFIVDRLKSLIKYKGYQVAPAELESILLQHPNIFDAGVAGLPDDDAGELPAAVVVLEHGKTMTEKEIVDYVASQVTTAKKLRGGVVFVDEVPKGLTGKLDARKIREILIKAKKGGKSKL
Chain of Follistatin (Homo sapiens) (P19883 whole entry, looked up): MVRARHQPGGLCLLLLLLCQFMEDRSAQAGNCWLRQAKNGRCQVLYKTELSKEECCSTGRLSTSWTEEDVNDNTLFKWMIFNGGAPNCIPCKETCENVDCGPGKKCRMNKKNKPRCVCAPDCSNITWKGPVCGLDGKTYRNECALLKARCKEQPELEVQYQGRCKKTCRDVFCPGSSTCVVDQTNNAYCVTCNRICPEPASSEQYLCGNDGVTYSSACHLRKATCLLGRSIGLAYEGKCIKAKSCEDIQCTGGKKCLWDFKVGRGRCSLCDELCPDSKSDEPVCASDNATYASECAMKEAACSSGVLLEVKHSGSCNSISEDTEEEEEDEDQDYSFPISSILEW
Chain of Torsin-1A (Homo sapiens) (O14656 whole entry, looked up): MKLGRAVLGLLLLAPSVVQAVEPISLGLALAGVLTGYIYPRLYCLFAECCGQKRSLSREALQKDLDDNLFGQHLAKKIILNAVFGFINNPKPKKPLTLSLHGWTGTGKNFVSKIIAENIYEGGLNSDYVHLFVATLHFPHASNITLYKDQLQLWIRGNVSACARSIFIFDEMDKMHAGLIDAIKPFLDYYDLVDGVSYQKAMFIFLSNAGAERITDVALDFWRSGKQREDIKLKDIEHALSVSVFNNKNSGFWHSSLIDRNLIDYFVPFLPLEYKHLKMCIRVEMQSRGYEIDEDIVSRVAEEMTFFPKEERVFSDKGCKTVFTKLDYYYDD
Chain of Streptavidin (Streptomyces avidinii) (P22629 whole entry, looked up): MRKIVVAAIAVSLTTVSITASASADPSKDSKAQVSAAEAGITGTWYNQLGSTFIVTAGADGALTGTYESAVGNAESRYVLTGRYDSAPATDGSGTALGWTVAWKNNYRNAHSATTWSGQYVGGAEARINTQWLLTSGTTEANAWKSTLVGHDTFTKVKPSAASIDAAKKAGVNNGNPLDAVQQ

In the case of `CCc1cc2c(nc1CC)CCN(CCC(C)=NOC[C@@H](O)[C@H]1O[C@@H]3OC(C)(C)O[C@@H]3[C@H]1O)C2`, the composite z-score in [1] is 0.29; in [2] it was -0.0321; in test [3] it was -0.113; in [4], 0.572; in test [5], 0.187; in [6], 0.106. The composite z-score in the test with Lefty1 is 0.446; in test [8], 0.878; in test [10], 0.146; in [15], 0.18; in test [16] it was -0.0216; with Torsin-1A (Homo sapiens) [17], 0.3. The composite z-score with Torsin-1A (Homo sapiens) [18] came out at 0.101; in test [19], 0.528. Also, the z-score in test [7] was 0.489; in test [9], -0.0353 (inactive); in [11], 0.731 (inactive); in [12], -0.319 (inactive); in test [13], 0.006 (inactive); in test [14], 0.347 (inactive).

As to `CN(C)c1ccc(C(O)C2C=CC3C(=O)N(c4ccccc4)C(=O)C3N2Nc2ccccc2F)cc1` (stereo not given), the composite z-score is 1.68 in test [1]; 1.24 in test [2]; 0.0651 in test [3]; 0.793 in test [4]; 0.404 in [5]; -0.872 in test [6]. Besides, the composite z-score in the test on Lefty1 is 0.0136; in test [8] it was 0.792; in test [10] it was 0.0698; in test [15] it was 0.557; in test [16], -0.125; with Torsin-1A (Homo sapiens) [17] it was 0.221. For the same molecule, the composite z-score with Torsin-1A (Homo sapiens) [18] was 0.15; in test [19], -0.378. The z-score in test [7] is -1.06; in test [9] it was -0.484 (inactive); in [11] it was -1.3 (inactive); in test [12], 0.136 (inactive); in [13] it was 2.56 (inactive); in [14] it was 1.03 (inactive).

As to `CCCC=C(CCC)[C@@H](NC(=O)c1ccc(-c2ccccc2)cc1)c1ccc(C(=O)OC)cc1`, the composite z-score in [1] is 0.377; in [2], 1.19; in [3], 0.296; in test [4] it was 0.967; in test [5], 0.142; in test [6], -0.558. Besides, the composite z-score in the test with Lefty1 is -0.182; in test [8], 1.2; in test [10], -0.0745; in test [15] it was 1.09; in test [16] it was 0.0872; with Torsin-1A (Homo sapiens) [17], -0.162. In addition, the composite z-score was 0.0735 with Torsin-1A (Homo sapiens) [18] and -0.809 in [19]. For the same molecule, the z-score in [7] is -0.457; in [9] it was 1.93 (inactive); in test [11], -0.116 (inactive); in [12] it was 0.29 (inactive); in [13], 0.576 (inactive); in [14] it was 0.381 (inactive).

On to `Cc1ccc(S[C@]2(C(=O)NCC(F)(F)F)CC(=O)N(Cc3ccccc3Cl)[C@@H]2c2ccc(CO)cc2I)cc1`, for which the composite z-score in [1] is -1.18; in test [2], -0.0053; in test [3] it was 0.395; in [4], -0.563; in test [5], -0.253; in [6], -0.624. The composite z-score in the test with Lefty1 was -0.558; in test [8], 1.13; in [10], -0.273; in [15], -0.809; in [16] it was -0.152; with Torsin-1A (Homo sapiens) [17], -0.396. The composite z-score with Torsin-1A (Homo sapiens) [18] is 0.288; in test [19], -0.155. Also, the z-score in test [7] is 1.14; in test [9], -0.289 (inactive); in [11] it was -1.36 (inactive); in test [12] it was 0.977 (inactive); in test [13], 3.13 (inactive); in test [14], 2.82 (inactive).

On to `CC(CCC(=O)OC[C@H]1O[C@H](C#Cc2ccccc2)C=C[C@@H]1Oc1ccc(C)cc1)=NO[C@@H](C)c1cn([C@H](CO)Cc2ccccc2)nn1`, for which the composite z-score in [1] amounted to 1.35; in test [2], 0.0769; in test [3], 0.0915; in test [4] it was 0.716; in test [5], 0.335; in [6], 0.61. Moreover, the composite z-score is 0.393 in the test with Lefty1; 0.587 in [8]; 0.204 in [10]; 0.258 in test [15]; -0.003 in test [16]; -0.323 in the test with Torsin-1A (Homo sapiens) [17]. In addition, the composite z-score is -0.146 in the test with Torsin-1A (Homo sapiens) [18] and 0.316 in test [19]. In addition, the z-score in [7] was -0.97; in test [9], 0.991 (inactive); in test [11] it was -2.82 (inactive); in test [12] it was -1.07 (inactive); in test [13], 1.07 (inactive); in test [14] it was 0.0061 (inactive).
